PubChem BioAssay AID1159580 (chemical genetic matrix, 2015)
Several values for one entry are separate records, joined by “and”; a condition that tells them apart may be missing. Identical values can stand only once. The whole screen tested about 5,500 compounds, of which about 2,000 (36%) were called active. About 18% were inconclusive and are not listed. No stated cut-off is given here; in the data, active means normalized growth mostly below about 0.91 (no sharp cut-off); inconclusive means no clear call, values can overlap the other calls; inactive means mostly above about 0.92. This is one part of the list.

Assay: chemical genetic growth profiling, strain panel (AID 1159580);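 further: tested at 20 µM; growth read once vehicle control cultures reached saturation at 30 °C; 1 = growth at the plate median or of vehicle wells; lower values mean less growth of the strain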
Conditions: S. cerevisiae deletion strains, growth OD

Measured: normalized growth

COC(=O)C[C@H]1C(C)(C)C(=O)[C@@H]2CC3=C(CC[C@]4(C)C3=CC(=O)O[C@H]4c3ccoc3)[C@@]1(C)C2=O
inactive: locus YAL021C, strain ccr4, active compounds read low 1.02 | locus YAL026C, strain drs2, active compounds read low 0.985 | locus YAL030W, strain snc1, active compounds read low 0.979 | locus YBL061C, strain skt5, active compounds read low 0.986 | locus YBR009C, strain hhf1, active compounds read low 0.983 | locus YBR021W, strain FUR4, active compounds read low 0.992 | locus YBR023C, strain chs3, active compounds read low 0.976 | locus YBR171W, strain sec66, active compounds read low 0.947 | locus YBR229C, strain ROT2, active compounds read low 1 | locus YBR231C, strain swc5, active compounds read low 0.968 | locus YBR279W, strain paf1, active compounds read low 0.988 | locus YCL011C, strain gbp2, active compounds read low 0.953 | locus YCL016C, strain dcc1, active compounds read low 0.993 | locus YCL029C, strain bik1, active compounds read low 1.02 | locus YCL061C, strain MRC1, active compounds read low 1 | locus YCL069W, strain vba3, active compounds read low 0.958 | locus YCR088W, strain abp1, active compounds read low 0.96 | locus YDL005C, strain med2, active compounds read low 0.966 | locus YDL035C, strain GPR1, active compounds read low 0.996 | locus YDL040C, strain nat1, active compounds read low 0.966 | locus YDL074C, strain BRE1, active compounds read low 1 | locus YDL101C, strain DUN1, active compounds read low 1 | locus YDL134C, strain PPH21, active compounds read low 1 | locus YDL185W, strain tfp1, active compounds read low 1.01 | locus YDL192W, strain arf1, active compounds read low 1.02 | locus YDR001C, strain nth1, active compounds read low 0.979 | locus YDR069C, strain doa4, active compounds read low 0.961 | locus YDR101C, strain arx1, active compounds read low 1.01 | locus YDR137W, strain rgp1, active compounds read low 1 | locus YDR159W, strain sac3, active compounds read low 0.962 | locus YDR162C, strain NBP2, active compounds read low 1.01 | locus YDR195W, strain ref2 0.956 | locus YDR297W, strain sur2, active compounds read low 0.977 | locus YDR318W, strain mcm21, active compounds read low 1.02 | locus YDR334W, strain swr1, active compounds read low 0.961 | locus YDR335W, strain msn5, active compounds read low 0.968 | locus YDR388W, active compounds read low 1.01 | locus YDR392W, strain spt3, active compounds read low 0.96 | locus YDR502C, strain sam2, active compounds read low 1 | locus YEL003W, strain gim4, active compounds read low 0.973 | locus YEL037C, strain rad23, active compounds read low 0.962 | locus YEL061C, strain CIN8 (second series), active compounds read low 0.958 | locus YEL061C, strain CIN8, active compounds read low 0.999 | locus YER015W, strain faa2, active compounds read low 0.985 | locus YER016W, strain bim1, active compounds read low 0.971 | locus YER110C, active compounds read low 1.02 | locus YER111C, strain swi4, active compounds read low 0.953 | locus YER155C, strain BEM2 (second series), active compounds read low 0.988 | locus YER155C, strain BEM2, active compounds read low 1 | locus YER167W, strain BCK2, active compounds read low 1.01 | locus YFR010W, strain ubp6, active compounds read low 0.961 | locus YGL078C, strain dbp3, active compounds read low 1.03 | locus YGL086W, strain mad1, active compounds read low 1 | locus YGL167C, strain pmr1, active compounds read low 0.988 | locus YGL173C, strain kem1, active compounds read low 0.975 | locus YGL227W, strain vid30, active compounds read low 0.976 | locus YGL240W, strain doc1, active compounds read low 0.954 | locus YGL248W, strain PDE1, active compounds read low 1.01 | locus YGL253W, strain hxk2, active compounds read low 0.951 | locus YGR135W, strain pre9, active compounds read low 1.01 | locus YGR229C, strain SMI1, active compounds read low 1.01 | locus YGR252W, strain gcn5, active compounds read low 1 | locus YHR013C, strain ard1, active compounds read low 0.981 | locus YHR027C, strain rpn1, active compounds read low 0.994 | locus YHR030C, strain SLT2, active compounds read low 0.985 | locus YHR079C, strain IRE1 (second series), active compounds read low 1.02 | locus YHR079C, strain IRE1, active compounds read low 0.974 | locus YHR094C, strain hxt1, active compounds read low 1.01 | locus YHR129C, strain ARP1, active compounds read low 0.998 | locus YHR142W, strain chs7, active compounds read low 0.965 | locus YHR200W, strain rpn10, active compounds read low 0.996 | locus YIL066C, strain RNR3, active compounds read low 0.999 | locus YIL073C, strain SPO22, active compounds read low 1.09 | locus YIL125W, strain kgd1, active compounds read low 1.01 | locus YIR030C, strain dcg1, active compounds read low 1.02 | locus YJL092W, strain hpr5, active compounds read low 0.964 | locus YJL095W, strain BCK1 (second series), active compounds read low 0.99 | locus YJL095W, strain BCK1, active compounds read low 1.01 and 0.983 | locus YJL115W, strain asf1, active compounds read low 0.97 | locus YJL129C, strain trk1, active compounds read low 0.959 | locus YJL134W, strain LCB3, active compounds read low 1 | locus YJL154C, strain vps35, active compounds read low 0.966 | locus YJL164C, strain tpk1, active compounds read low 0.994 | locus YJL166W, strain qcr8, active compounds read low 0.973
